Rows were chosen to be rich in hits. Some 3% of all compounds tested hit in one or more screens of this group.
Mtb FBA inh: inhibitors of M. tuberculosis fructose-bisphosphate aldolase | P9WQA3 | purified M. tuberculosis FBA, fluorescence read-out | inhibition, % at 1 µM | 2.3% of 360,000 active; in the data active = inhibition above about 27%;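 note: 0% = vehicle and 100% = reference inhibitor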
Rv3671c protease: inhibits the M. tuberculosis serine protease Rv3671c. 0.048% of 320,000 active. inhibition, % at 5.96 µM. P9WHR9; in the data active = inhibition above about 38%;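 note: extracellular domain of Rv3671c used as enzyme; 0% = enzyme with DMSO and 100% = no enzyme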
Target sequence (P9WHR9 whole entry, looked up, the tested form may be a part): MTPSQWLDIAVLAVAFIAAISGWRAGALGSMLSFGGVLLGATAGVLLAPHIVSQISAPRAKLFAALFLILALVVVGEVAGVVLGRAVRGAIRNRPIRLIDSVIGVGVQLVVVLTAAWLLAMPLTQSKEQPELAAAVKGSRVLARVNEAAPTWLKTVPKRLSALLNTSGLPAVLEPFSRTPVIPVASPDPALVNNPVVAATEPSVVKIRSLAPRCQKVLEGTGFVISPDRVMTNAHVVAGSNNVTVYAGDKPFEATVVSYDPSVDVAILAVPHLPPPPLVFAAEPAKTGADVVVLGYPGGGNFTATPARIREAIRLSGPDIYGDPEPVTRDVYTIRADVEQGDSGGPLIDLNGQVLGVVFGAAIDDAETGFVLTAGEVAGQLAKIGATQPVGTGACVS
GDH-TPI inh: GDH-TPI coupled enzyme inhibition counter-screen. GDH-TPI coupled enzyme counterscreen, NADH absorbance. inhibition, % at 4.8 µM. 1.2% of 360,000 active. AID 588335; in the data active = inhibition above about 30%;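 note: 0% = DMSO wells and 100% = wells lacking the enzyme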
FadD28 binding: inhibitors of Mycobacterium tuberculosis FadD28 bisubstrate binding. FadD28 bisubstrate probe binding, fluorescence polarization. inhibition, % at 12.5 µM. 0.22% of 360,000 active. AID 588549; in the data active = inhibition above about 8.5%, passing the limit was not always enough
BioA inh-1: inhibitors of Mycobacterium tuberculosis BioA enzyme; AID 602481; 0.096% of 360,000 active; purified M. tuberculosis BioA enzyme, plate reader; inhibition, % at 9.99 µM; in the data active = inhibition above about 40%
BioA inh-2: blocks M. tuberculosis BioA aminotransferase; shares compounds with BioA inh-1; purified BioA enzyme, plate reader, dose response; max activity, %; 310 tested, under 10 active; AID 651679;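 note: top concentration of the dilution series was 10 µM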
HepG2 cytotox: kills HepG2 cells. shares compounds with BioA inh-1. HepG2 cytotoxicity, plate reader. max activity, %. 310 tested, under 10 active. AID 651898
3T3 cytotox 5: kills NIH3T3 cells; shares compounds with BioA inh-1; NIH3T3 cytotoxicity, plate reader; activity change, negative = cytotoxicity, % at 26 µM; 310 tested, under 10 active; AID 651900
Starred values were filed as active, the others as inactive; [ ] = remark or other dose. Unless noted, the rule behind the calls is not given here.

`Cc1cccc(C(=O)NC2CCN(CC(=O)Nc3ccccc3Cl)CC2)c1` gave Mtb FBA inh 0, Rv3671c protease 7, GDH-TPI inh -6, FadD28 binding -5, BioA inh-1 49*, BioA inh-2 -5, HepG2 cytotox -6 and 3T3 cytotox 5 -13.
COc1ccc(/C=N/Nc2nc(C)cc(-c3ccccc3)n2)cc1OC was read as Mtb FBA inh 0, Rv3671c protease 2, GDH-TPI inh 30, FadD28 binding -3 and BioA inh-1 3.
`O=C(NCC[C@@H]1CC[C@@H](NS(=O)(=O)Cc2ccccc2)[C@@H](CO)O1)C1CCC1` gave BioA inh-1 -4.
`Cc1ccc(C)c(C(=O)CN2C(=O)NC3(CCc4ccccc43)C2=O)c1` (stereo unspecified) gave Mtb FBA inh -2, Rv3671c protease 0, GDH-TPI inh 0, FadD28 binding -8 and BioA inh-1 0.
Screening O=C(Nc1cccnc1)c1ccc(Cl)c(Cl)c1 returned Mtb FBA inh 4, Rv3671c protease -11, GDH-TPI inh 8, FadD28 binding 0, BioA inh-1 60*, BioA inh-2 -6, HepG2 cytotox 13 and 3T3 cytotox 5 2.
`CN(C)C1(CNC(=O)Nc2ccccc2)CCCCC1` gave Mtb FBA inh 1, Rv3671c protease -4, GDH-TPI inh -4, FadD28 binding -1 and BioA inh-1 1.
CCOC(=O)c1[nH]c2ccc(OC)cc2c1NC(=S)N1CCN(C(=O)OCC)CC1 was read as Mtb FBA inh 6, Rv3671c protease -7, GDH-TPI inh 12 and FadD28 binding 0.
Screening C[C@H](CO)N1C[C@H](C)[C@@H](CN(C)C(=O)NC2CCCCC2)Oc2ccc(NC(=O)Nc3ccc4c(c3)OCO4)cc2C1=O returned BioA inh-1 0.
Screening CO[C@@H]1CN(C)C(=O)c2ccc(NC(=O)Nc3ccccc3)cc2OC[C@@H](C)N(CC2CC2)C[C@@H]1C returned BioA inh-1 -1.
Screening O=C(c1ccncc1)N1CC[C@@H]2[C@H](CO)Nc3ccc(Br)cc3[C@@H]21 returned BioA inh-1 104*, BioA inh-2 -5, HepG2 cytotox inactive and 3T3 cytotox 5 -5.
`C[C@H](CO)N1C[C@H](C)[C@H](CN(C)CC2CCCCC2)Oc2ccc(NS(=O)(=O)c3ccc(Cl)cc3)cc2CC1=O` gave BioA inh-1 -2.
`COC(=O)C[C@H]1CC[C@@H]2[C@H](COC[C@@H](O)CN2S(=O)(=O)c2ccc(F)cc2)O1` gave BioA inh-1 0.
For CC(=O)c1ccc(N2CCN(C(=O)c3ccc4c(c3)OCO4)CC2)cc1 the results were Mtb FBA inh 2, Rv3671c protease 5, GDH-TPI inh 26, FadD28 binding 0, BioA inh-1 91*, BioA inh-2 -6, HepG2 cytotox 6 and 3T3 cytotox 5 -4.
O=C(C[C@H]1C[C@H]2c3cc(NC(=O)c4ccc5c(c4)OCO5)ccc3O[C@H]2[C@H](CO)O1)NCC1CC1 was read as BioA inh-1 1.
CNC(=O)C[C@H]1CC[C@@H]2[C@H](COC[C@@H](O)CN2C(=O)Nc2cccc(OC)c2)O1 was read as BioA inh-1 77*, BioA inh-2 5, HepG2 cytotox inactive and 3T3 cytotox 5 -6.
Screening O=C(c1ccncc1)N1CC[C@H]2[C@H](CO)Nc3ccc(Br)cc3[C@H]21 returned BioA inh-1 59*, BioA inh-2 12, HepG2 cytotox inactive and 3T3 cytotox 5 -7[23.5 µM].
COCCN1C(=O)c2ccc(C(=O)Nc3cccnc3)cc2C1=O was read as Mtb FBA inh 0, Rv3671c protease 1, GDH-TPI inh 4, FadD28 binding -3, BioA inh-1 59*, BioA inh-2 -7, HepG2 cytotox -12 and 3T3 cytotox 5 3.
For COc1ccc(/C=N/NC(=O)c2cccc(C(=O)N/N=C/c3ccc(OC)cc3)n2)cc1 the results were Mtb FBA inh 0, Rv3671c protease -34, GDH-TPI inh 14 and FadD28 binding -3.
`O=C(Nc1cccnc1)c1ccc(Oc2ccccc2)cc1` gave Mtb FBA inh -5, Rv3671c protease -14, GDH-TPI inh 2, FadD28 binding -3, BioA inh-1 69*, BioA inh-2 -9, HepG2 cytotox -8 and 3T3 cytotox 5 6.
`CC(C)(C)c1cc(C(=O)Nc2cccnc2)cc(C(=O)Nc2cccnc2)c1` gave Mtb FBA inh 0, Rv3671c protease -13, GDH-TPI inh 1, FadD28 binding -4, BioA inh-1 45*, BioA inh-2 4, HepG2 cytotox 11 and 3T3 cytotox 5 8.
CCNC(=O)[C@@H]1[C@@H](CO)[C@@H]2Cn3c(ccc(-c4cccc(F)c4)c3=O)[C@@H]2N1Cc1cc(F)ccc1F was read as BioA inh-1 8.
CN1[C@H](C(=O)NCc2ccccn2)[C@@H](CO)[C@@H]2Cn3c(ccc(-c4ccc(F)cc4)c3=O)[C@@H]21 was read as BioA inh-1 0.
`Cc1cc(C)n(-c2ccc(C(=O)Nc3ccc4c(c3)OCO4)cc2)n1` gave Mtb FBA inh 1, Rv3671c protease -4, GDH-TPI inh 2, FadD28 binding -7, BioA inh-1 44*, BioA inh-2 -8, HepG2 cytotox -8 and 3T3 cytotox 5 3.
`CO[C@@H]1CN(C)C(=O)c2ccc(NC(=O)c3nc4ccccc4s3)cc2OC[C@H](C)N(Cc2cccnc2)C[C@@H]1C` gave BioA inh-1 -2.
For COC(=O)c1ccc(/C=N/NC(=O)c2ccc3nc[nH]c3c2)cc1 the results were Mtb FBA inh -2, Rv3671c protease 0, GDH-TPI inh 26, FadD28 binding 1 and BioA inh-1 1.
For C#CCSc1nnc(-c2sc(-c3ccccc3)nc2C)n1C the results were Mtb FBA inh 36*, Rv3671c protease -4, GDH-TPI inh 7, FadD28 binding -1, BioA inh-1 60*, BioA inh-2 -3, HepG2 cytotox -14 and 3T3 cytotox 5 3.
COc1ccc(NC(=O)c2ccc(Cl)nc2)cc1S(=O)(=O)N1CCOCC1 was read as Mtb FBA inh 2, Rv3671c protease -2, GDH-TPI inh 11, FadD28 binding -3, BioA inh-1 59*, BioA inh-2 -9, HepG2 cytotox -14 and 3T3 cytotox 5 -4.
For Nc1nc(NCc2ccccc2)nc(NCc2ccccc2)c1[N+](=O)[O-] the results were Mtb FBA inh 0, Rv3671c protease -7, GDH-TPI inh 14, FadD28 binding -2 and BioA inh-1 -1.
Screening COc1cc(OC)c(C(=O)Nc2cccnc2)cc1OC returned Mtb FBA inh 2, Rv3671c protease 2, GDH-TPI inh 4, FadD28 binding -1, BioA inh-1 85*, BioA inh-2 4, HepG2 cytotox -7 and 3T3 cytotox 5 -3.
Screening Cc1cccc(C(=O)N2CCN(c3ccc(N4CCOCC4)nn3)CC2)c1 returned Mtb FBA inh 21, Rv3671c protease 12, GDH-TPI inh 1 and FadD28 binding -3.

Screening results deposited in PubChem BioAssay by several laboratories.
